Measured values taken from PubChem BioAssay (NCATS).
Inconclusive results are not listed. Values without a mark were called inactive. Active and inactive are the calls of the source. The call rests on the fitted dose curve; in most records, active means well fitted inhibition curve with a large enough effect; inconclusive means small, poorly fitted or top-dose-only effect; inactive means flat fitted curve, though single readings scatter.

biological target: Calcium and integrin-binding protein 1 (Homo sapiens) (UniProt Q99828); experiment: Primary qHTS for Identification of Calcium Integrin Binding Protein 1 (CIB1) Competitor (AID 1508620); conditions: CIB1-GST / FITC-alphaIIb peptide fluorescence polarization; series mostly up to 114 µM; activity change, negative = inhibition: at the top concentration;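 further: GST tagged CIB1 binding a fluorescein labelled alphaIIb integrin peptide tracer; top concentration of the series differs between compounds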
Sequence (Q99828 whole entry, looked up): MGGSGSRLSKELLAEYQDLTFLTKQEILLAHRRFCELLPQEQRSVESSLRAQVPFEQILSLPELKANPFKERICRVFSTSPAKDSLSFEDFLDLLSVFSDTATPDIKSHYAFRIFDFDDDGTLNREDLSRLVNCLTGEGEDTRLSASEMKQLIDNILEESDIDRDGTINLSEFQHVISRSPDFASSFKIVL
Procedure, shortened: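 Fluorescence polarization competition: CIB1-GST (1 uM final) preincubated with compound 15 min at room temperature, then FITC-labeled alphaIIb peptide (100 nM final) added for another 15 min. Polarization read at Ex 480/Em 540.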
On the % scale 0 is the no-effect control and ±100 the full control effect.

Compound | activity change, negative = inhibition [%] | Potency
CC(C)(C)OC(=O)NCc1nnc(-c2cc3ccccc3[nH]2)o1 | -2.65 | –
Cc1cc(-c2nnc3n2CCCCC3)c(C)n1-c1ccncc1 | -1.22 | –
Cn1nnnc1Sc1ncnc2scc(-c3ccc4c(c3)OCO4)c12 | 4.77 | –
COc1ccc(-c2nnc3n2N=C(c2cc(OC)ccc2OC)CS3)c(OC)c1 | -1.15 | –
Cc1cc(C)nc(NC(=S)N2CCN(c3cccc4cnccc34)CC2)c1 | -9.88 | –
O=C1CCCC2=C1C(c1[nH]ncc1Cl)N=C(Nc1nc3cc(Br)ccc3o1)N2 (centres undefined) | -12.4 | –
Cc1cc(C)nc(NC(=S)N2CCN(c3ccc4cnccc4c3)CC2)c1 | -1.09 | –
CC(C)(C)OC(=O)Cc1nnc(C(C(=O)OCc2ccccc2)c2ccccc2)s1 (centres undefined) | 0.406 | –
O=C(CN1C(=O)N/C(=C\c2cccn2-c2cccc(C(=O)O)c2)C1=O)Nc1ccccc1F | -5.75 | –
O=S(=O)(c1ccc2c(c1)OCCO2)N1CCN(S(=O)(=O)c2ccc(F)c(F)c2F)CC1 | -2.33 | –
O=C(O)c1ccc(O)c2ncc(-c3ccc(N4CCOCC4)cc3)cc12 | -15.3 | –
Cc1ccc(OCCn2c(CCNC(=O)c3cccc(C)c3)nc3ccccc32)cc1 | 4.84 | –
CC(=O)Nc1sc2cnccc2c1-c1nc2ccccc2s1 | 5.19 | –
O=C(O)c1ccc(CSc2nnc(-c3ccc([S+](=O)([O-])N4CCCC4)cc3)n2-c2ccccc2)cc1 | -2.77 | –
O=C(Nc1ccc(Oc2ccccc2)cc1)Nc1nnc(-c2ccncc2)s1 | 1.14 | –
CC(=O)Nc1sc2c(c1-c1ccccc1)CCN(C(=O)OC(C)(C)C)C2 | 7.21 | –
O=C1CCc2cc(S(=O)(=O)Nc3ccc(Cl)cc3)ccc2N1 | -1.62 | –
Cc1ccc(CNc2ncnc3cc(-c4ccc5c(c4)OCO5)ccc23)o1 | -2.27 | –
COc1cc(OC)cc(-c2nnc3n2N=C(c2cc(OC)ccc2OC)CS3)c1 | 1.56 | –
COCCNc1ccc(NC(=O)c2cccs2)cn1 | -5.2 | –

Compound | activity change, negative = inhibition [%] | Potency
Cc1ccc(C(=O)NCC(=O)OC(C(=O)Nc2cc(C(F)(F)F)ccc2Cl)c2ccccc2)cc1 (centres undefined) | -2.74 | –
O=c1c2ccccc2nc2sc(NCc3ccc(Oc4ccccc4)cc3)nn12 | 8.44 | –
COc1ccc(C2Nc3ccccc3C(=O)N2Cc2ccc3c(c2)OCO3)cc1COc1c(C)cc(NC(C)=O)cc1C (centres undefined) | -1.89 | –
O=C1CCCC2=C1C(c1[nH]ncc1Cl)NC(=NCc1nccs1)N2 (centres undefined) | -10.7 | –
O=C1CCCC2=C1C(c1[nH]ncc1Cl)N=C(Nc1nc3c(Cl)cccc3o1)N2 (centres undefined) | -2.81 | –
CN(C)c1cccc(-c2cnc(N3CCC(C(N)=O)CC3)s2)c1 | -8.56 | –
O=C(NC1CCCc2c1cnn2CCO)c1ccccn1 (centres undefined) | 1.06 | –
O=C(O)c1ccc(-c2noc(-c3ccccc3F)n2)cc1 | – | inactive
Cc1ccc(NS(=O)(=O)c2ccc3c(c2)CCCC(=O)N3)cc1C | 1.81 | –
O=C1Nc2ccccc2/C1=C\c1cc(Br)c(O)c(Br)c1 | 2.59 | –
O=C(Nc1ccc(-c2nc3ccccc3[nH]2)cc1)c1ccc2sccc2c1 | 2.1 | –
O=C(Nc1ccc2ccccc2c1)Nc1nnc(-c2ccccc2Cl)s1 | 9.84 | –
COc1ccc(-c2nc3ccc(Cl)cc3c(=O)n2Cc2ccccc2)cc1COc1ccc(NC(C)=O)cc1 | 3.89 | –
O=S(=O)(NCC1CN(S(=O)(=O)c2ccc3c(c2)OCCO3)C1)c1c(F)cccc1F | 0.53 | –
NC(=O)C1CCN(c2nc(-c3ccccc3Cl)cs2)CC1 | 4.96 | –
CCOC(=O)c1ccc(-n2c(C)cc(-c3nnc4n3CCCCC4)c2C)cc1 | 1.22 | –
CC(=O)Nc1sc2c(c1-c1ccc(F)cc1)CCNC2 | 4.45 | –
Cc1cc(N[S+](=O)([O-])c2cc3c(cc2Cl)NC(=O)CO3)ccc1Cl | -6.02 | –
COc1ccc(C2Nc3ccc(Cl)cc3C(=O)N2Cc2ccccc2)cc1COc1ccc(NC(C)=O)cc1 (centres undefined) | 9.1 | –
